High-throughput results from PubChem BioAssay.
AmpC no deterg – qHTS Inhibitors of AmpC Beta-Lactamase (assay without detergent); P00811; AmpC nitrocefin hydrolysis, absorbance 480 nm, 0.0001% Triton; Potency, µM (doses to about 57.1 µM), hits mostly inhibitors; actives 0.52% (n = 330,000); also: nearly all actives have a fitted effect of over 20% in size
Target sequence (P00811 whole entry, looked up): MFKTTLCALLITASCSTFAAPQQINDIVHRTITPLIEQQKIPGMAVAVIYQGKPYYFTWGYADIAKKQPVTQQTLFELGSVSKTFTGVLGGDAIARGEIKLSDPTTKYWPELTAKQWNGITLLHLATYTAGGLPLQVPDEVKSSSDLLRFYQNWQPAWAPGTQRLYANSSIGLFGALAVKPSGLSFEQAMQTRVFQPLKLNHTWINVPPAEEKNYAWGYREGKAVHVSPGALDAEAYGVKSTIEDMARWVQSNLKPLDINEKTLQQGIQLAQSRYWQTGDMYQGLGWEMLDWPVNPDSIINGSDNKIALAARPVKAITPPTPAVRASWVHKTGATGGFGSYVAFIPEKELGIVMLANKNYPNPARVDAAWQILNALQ
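AmpC (5.3 nM in the dispensed reagent) in 20 mM phosphate pH 7.0 with 0.01% (detergent screen) or 0.0001% Triton X-100 was preincubated with compounds for 15 min at room temperature. Nitrocefin was then added from an 800 uM solution, and hydrolysis was followed at 480 nm.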
FMDV inh – High Throughput Screening for Foot and Mouth Disease Virus Antivirals; FMDV antiviral cell-based qHTS; actives 1.2% (n = 410,000); AID 1159524, 2015; Potency, µM (series often up to 57.9 µM), hits mostly inhibitors; calls by dose curve; tested in HEK293T cells; also: read-out not given here; nearly all actives have a fitted effect of over 45% in size
HCV inh – qHTS Assay for Inhibitors of Hepatitis C Virus (HCV); Huh7.5.1 HCVcc-Cre infection, luciferase reporter, 44 h; Potency, µM (doses to about 41.8 µM), most hits filed as inhibitors; actives 3.4% (n = 340,000)
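Luciferase read-out (15 sec integration) after a 15 min room-temperature substrate step quantifies HCVcc-Cre infection. Cells, 1,000 per well, had compound added 4 h post-plating, then virus at ~0.5 moi, and were cultured 44 h.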
HCMV inh – qHTS Assay for inhibitors of the human cytomegalovirus (HCMV); actives 4.5% (n = 410,000); activity change, negative = inhibition, % at 57.5 µM; AID 1259415, 2018; HFF cells, HCMV-luciferase reporter, 72 h; hits give low values; in the data active = activity change below about -60%; inconclusive = no clear call, values can overlap the other calls; inactive = above about -39%
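Compounds were evaluated in HFFs infected with an HCMV luciferase reporter virus (MOI 1 PFU/cell). Luciferase in lysates collected 72 h post infection served as the replication measure.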
AmpC inh detg – qHTS Inhibitors of AmpC Beta-Lactamase (assay with detergent) | P00811 | AmpC hydrolysis of nitrocefin, absorbance 480 nm, 0.01% Triton | Potency, µM (highest dose often 114 µM), actives largely listed as inhibitors | actives 0.041% (n = 370,000) | AID 485294, 2010; also: nearly all actives have a fitted effect of over 25% in size
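20 mM phosphate pH 7.0 + 0.01% (detergent screen) or 0.0001% Triton X-100; 5.3 nM AmpC reagent; cpd preinc 15 min RT; nitrocefin (800 uM stock) to start; A480 q20 s × 4 min; Activity was normalised to no-enzyme and no-compound control wells.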
Each line names hits and unclear results; the compound was inactive in the other large screens; ! = repeats disagree. Shown are actives, neighbours in structure and some others; about 7.3% of the full set was active somewhere. Unless noted, calls follow the shape of the dose curve; as a rule, active = well fitted curve in the direction sought with a large enough effect; inconclusive = small, poorly fitted or top-dose-only effect, or another doubt; inactive = no such curve, though single readings can be large; an effect the other way counts as inactive or inconclusive.

CC(=O)OC1CCC2(C)C(CCC3C4CC=C(C(C)=O)C4(C)OC(=O)CC32)C1 (centres undefined)	FMDV inh 13µM, HCMV inh -76 (no result: AmpC no deterg, HCV inh, AmpC inh detg)
COC(=O)c1scc(S(=O)(=O)C(C)C)c1N/N=C(\C#N)C(=O)c1ccc(Cl)cc1	FMDV inh inconclusive, HCV inh inconclusive, HCMV inh inconclusive
O=C(COc1ccc(F)cc1)Nc1c(C(=O)N2CCC(N3CCCCC3)CC2)oc2ccccc12	HCV inh inconclusive
N=C1S/C(=C\c2ccc(-c3cccc(Cl)c3)o2)C(=O)N1c1nccs1	HCMV inh -78, AmpC inh detg inconclusive
COCCOC(=O)c1[nH]c2c(c1C)C(=O)CC(c1cc(OC)c(OC)c(OC)c1)C2 (centres undefined)	FMDV inh inconclusive, HCV inh 13µM
Cc1cc(C)nc(N/N=C/c2sccc2C)n1	HCMV inh -80
CCN(CC(=O)Nc1ccc(OC)cc1)C(=O)Cc1cccs1	none
Cc1nn2c(CN(C(=O)CN3CCOCC3)c3ccccc3)nnc2c2ccccc12	none
COc1ccc(/C=C2\SC(=S)N(NC(=O)c3ccncc3)C2=O)cc1OC	none (no result: FMDV inh, HCV inh, HCMV inh)
Cc1sc2ncnc(Sc3ccccc3C(=O)Nc3ccc(Br)cc3)c2c1C	HCV inh 5.6µM
O=S(=O)(c1ccccc1)N1CCN=C1SCc1ccc(Cl)c(Cl)c1	HCV inh inconclusive, HCMV inh -74
CCCCCCNC(=O)c1cn(CC)c2cc(N3CCN(C)CC3)c(F)cc2c1=O	HCV inh 10µM
CN(C)CCCN1C(=O)c2cc3ccccc3cc2C1=O	none
Cc1nn(Cc2ccccc2Cl)c(C)c1NC(=O)c1ccn(C)n1	none
CCN(CC)CCNC(=O)Nc1ccc2c(c1)N(Cc1ccccc1)C(=O)c1ccccc1S2	HCMV inh -61 (no result: AmpC no deterg, HCV inh)
CCOC(=O)c1ccc(NC(=O)c2ccc3c(c2)OCO3)cc1	HCV inh inconclusive
O=C(CN1CCN(S(=O)(=O)c2ccc(Cl)c(C(F)(F)F)c2)CC1)NC(=O)NC1CCCCC1	FMDV inh inconclusive, HCV inh inconclusive (no result: AmpC no deterg, AmpC inh detg)
COC(=O)c1ccc(NC(=S)N2CCN(Cc3ccccc3OC)CC2)cc1	HCMV inh -79.7
CN(C)c1ccc(-c2[nH][nH]c(=O)c2NC(=O)c2ccccn2)cc1	HCMV inh -61 (no result: AmpC no deterg, HCV inh, AmpC inh detg)
CC(C)CN1CC(C)C(=O)N(c2ccccc2)C1=O (centres undefined)	none (no result: AmpC no deterg, AmpC inh detg)
CC(C)(C)c1ccc(NC(=O)N2CCN(c3ccc([N+](=O)[O-])cn3)CC2)cc1	FMDV inh 22µM, HCV inh inconclusive, HCMV inh -94
CC1CCN(CCc2nc3cc(NC(=O)COc4ccccc4)ccc3n2C)CC1	HCMV inh inconclusive
Oc1c(I)cc(Cl)c2cccnc12	HCV inh inconclusive
COc1ccc(C2c3ccc(O)cc3Oc3ncn4nc(-c5cccnc5)nc4c32)cc1OC (centres undefined)	FMDV inh inconclusive, HCV inh 28µM
CCn1c(=O)c2cc(C(=O)NCCCN3CCN(c4ccc(F)cc4)CC3)sc2c2ccccc21	FMDV inh inconclusive (no result: AmpC no deterg, HCV inh)
Cc1ccc(NC(=O)c2ccc(NCCc3ccccc3)c([N+](=O)[O-])c2)cc1F	HCV inh inconclusive
O=C(N/N=C/c1cccs1)c1cc(C2CC2)nc2ccccc12	HCV inh inconclusive
COC(=O)c1c(Cc2ccccc2Cl)c[nH]c1C	HCMV inh -67
COc1ccccc1C1CN(Cc2cccc(C)n2)Cc2ccccc2O1 (centres undefined)	none (no result: AmpC no deterg, HCV inh, HCMV inh, AmpC inh detg)
O=C(Nc1cccnc1)c1ccc(N2CCCC2)c([N+](=O)[O-])c1	HCV inh 11.2µM
Cc1cc(N2CCC(C(=O)Nc3ccc(F)cc3)CC2)nc(-c2ccccc2)n1	HCV inh inconclusive
O=C(NCc1ccco1)/C(=C\c1ccc(F)cc1)NC(=O)c1ccco1	HCV inh inconclusive
CC(C)c1ccc(NC(=O)Nc2nc(C(N)c3ccccc3)cs2)cc1 (centres undefined)	none (no result: AmpC no deterg, HCV inh, AmpC inh detg)
Cc1cccc2cc(CN(Cc3ccco3)C(=O)c3cccs3)c(=O)[nH]c12	HCMV inh -99
COc1ccc(/C=C/C(=O)NCC2Cc3cc(Cl)cc(-c4ncccn4)c3O2)cc1 (centres undefined)	none (no result: AmpC no deterg, HCV inh, HCMV inh, AmpC inh detg)
Cc1cccc(C)c1NS(=O)(=O)c1ccc(NC(=O)c2ccc(Cl)c([N+](=O)[O-])c2)cc1	HCV inh 7.1µM, HCMV inh -66
CCn1cc(CN(C)S(=O)(=O)c2ccc3ccccc3c2)c(C)n1	FMDV inh inconclusive, HCV inh 7.9µM, HCMV inh -68
O=C1c2ccccc2C(=O)N1CC(O)COc1ccc(Br)cc1 (centres undefined)	none
CCOc1ccc(NC(=O)Cn2cc(S(=O)(=O)NC)c(S(=O)(=O)NC)c2)cc1	none (no result: AmpC no deterg, HCV inh)
O=C(CNc1ccc(Br)cc1)Nc1ccc(S(=O)(=O)N2CCCCC2)cc1	none (no result: AmpC no deterg, HCV inh, AmpC inh detg)
Cc1nn(C(C)C)c(C)c1CN1CCC(C(=O)Nc2cccc(-c3cccc(F)c3)c2)CC1	HCV inh 10µM
CCCc1cc(=O)oc2c3c(cc(OCC(=O)NCc4ccncc4)c12)OC(C)(C)CC3	FMDV inh inconclusive, HCV inh inconclusive
O=C(Nc1ccc(N2CCCC2)cc1)c1cccc(-c2cc3ccccc3oc2=O)c1	HCMV inh -63.3
O=c1[nH]c(/C(Cl)=C/c2cc(Cl)ccc2O)nc2cc(Cl)ccc12	FMDV inh inconclusive, HCMV inh -70
O=C(CN1CCCC1)Nc1ccc(OCc2ccccc2)cc1	HCV inh 10µM
